Source: the supplement of paper PMC6555819

tested on: PXR:RXRa (NR concentration 270 nM, RXRa partner concentration 90 nM); assay: PBM binding z-score (relative to random genomic background probes); higher = stronger binding; sequences stand for … in GC…GCGATTGACAGCGTAGAATGAAGG
Procedure, shortened: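 For binding z-scores, the reference was random background probes on custom Agilent 4×180K protein-binding microarrays. These arrays were incubated 1 h with ligand-free nuclear receptor dimers in PBS pH 7.4, 2% milk, 0.02% Triton X-100, 1 mM DTT, 0.2 mg/mL BSA and 0.4 mg/ml salmon testes DNA. Fluorescence was scanned after antibody detection of each partner (one per run) and regression-normalized.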

| Sequence | PBM binding z-score |
| --- | --- |
| TCATCTAGGTAATACAGGTGAAAGTCGGCATCTA | 0.275 |
| CGTCCAAGGTCAGAAGGTCAGTGAAAGCGACGTG | 4.48 |
| CATACAGGGTCAGCTAAGCCAGAGTAGGGACGGC | 2.16 |
| TATACAGGGTCAGAGGCCAGAGTACGAATGTCGA | 2.83 |
| GGATCGAGGGCATTCGAGTTGATAGCATGGCGAT | 3.64 |
| ACTAGTTGGTCAGCTGTGGTCACACACAATTCGG | 0.312 |
| TCGAGTAGGTTAGGGGCACTCAGAATGGCGTCGA | 0.155 |
| CCTAGAAGGCCAATCTGGGTCACTCAAGGCTTGA | 1.86 |
| ACTTACGAGTCAACGAGGTTATAGCACGCGTATA | 1.51 |
| TAGCCTAGGTCATGGGCTAGTATACCACGCGAAC | 1.6 |
| TCTGCTAGGTCAACGATGGTCATCTAATCTGCTA | 2.1 |
| TCTATTAGCTGATTAGGGCAACCGAAACAGCGGA | -0.0443 |
| CTCGAAAGGTGGGTTGAGGTGAGTATACGGATAA | 1.01 |
| CGTCCAAGGTCATAGGAAGTCAGTGAAGACAGAT | 3.99 |
| ATCTATAGGTAACAAGTTCAGTGAAAGAGAGGAC | 1.72 |
| TCGTGTAGATCAAGCAGGTTAAGAAAGCCTGAGT | 0.421 |
| CCTGGGAGGACAACAGGAGGTCAGAGCTGCCAGA | 2.12 |
| AGAATGAGGGTATACGTAGATCAGGGAAGAAAGT | 0.14 |
| AATACAGGGTCACTAGGCTAGAGTAGGTACGAAT | 2.96 |
| TCGAGTAGGTTACTAATGGGGCATTCAGCTTTCT | 0.00033 |

| Sequence | PBM binding z-score |
| --- | --- |
| GTACCAACGTGAATAGGTCGTTGATGAGTAGGCG | -0.0666 |
| CCTACTGGGCCATCAGGTTATTGATATCAACGTT | -0.153 |
| ATCTCTAGGTAAGACTCAGTTCATTGAAGAACGC | 2.6 |
| CCTTACGGGTGAAGGTTATAGCACGGGTGGTACG | 0.216 |
| ACCTCTAGGTAAAAGTTCAGTGAATCCCGAGGAT | 1.54 |
| CGTCAAAGTTCAACTAAGGTGACGTAAAGCACGC | 5.89 |
| CATACTGGGCCATCAGGTCATTGATATCAACGTT | 1.99 |
| CCGACTGGGGCATAAGGTTACAATAAGCCAGCCC | 0.38 |
| CGAACTAGGTCAGAACAGGACAGTGCAGGATGAT | 0.783 |
| CAAACTTGGTCAAAGGTCAAAGTCGAGCCAACCA | 6.01 |
| TCATATAGGCAAATGCTAGGTGAAAGTCCGATCT | 0.34 |
| ATCTCTATGTAAAGATAGTTCAGTGAATGCAAAT | 0.604 |
| GTACCAAGGAGAATAGGTCGTTGATGAGTAGGCG | 0.103 |
| TATACAGGGCCAAAGGCCAGAGTACGAATGTCGA | -0.0978 |
| GCTGCTAGGTCAGGTTGCTCAGCTAACGGGTACG | -0.00315 |
| AGTCAAAGTTCAGGGCGAGGTAACGTAAAGCACG | 3.19 |
| ACCTACGGGTCAACGAGGTTATAGCACGCGTATA | 5.22 |
| TCTGCTAAGTCAGTTGGTCAGCTAACGAGCTGCC | -0.607 |
| TATCCTAGGTCATGGGCCAGTATACCACGCGAAC | 2.25 |
